Test results taken from PubChem BioAssay AID1159580 (chemical genetic matrix, 2015).
In all, about 5,500 compounds went through this assay and about 2,000 (36%) were called active. Inconclusive results (about 18%) are left out. Rule as the data show it: active = normalized growth mostly below about 0.91 (no sharp cut-off); inconclusive = no clear call, values can overlap the other calls; inactive = mostly above about 0.92. This is one part of the list.

Experiment: chemical genetic growth profiling, strain panel (AID 1159580);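 also: tested at 20 µM; growth read once vehicle control cultures reached saturation at 30 °C; 1 = growth at the plate median or of vehicle wells; lower values mean less growth of the strain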
Details: growth OD

Measured: normalized growth

C=C1C(=O)OC2CC1C(OC(C)=O)C/C(C)=C/CC/C(C)=C/CC[C@]2(C)O (stereo partly specified)
inactive: S. cerevisiae deletion strains, locus YJR043C, strain POL32, hits give low values 1.04 | S. cerevisiae deletion strains, locus YJR075W, strain HOC1, hits give low values 0.999 | S. cerevisiae deletion strains, locus YKL009W, strain mrt4, hits give low values 0.998 | S. cerevisiae deletion strains, locus YKL068W, hits give low values 1.01 | S. cerevisiae deletion strains, locus YKL085W, strain MDH1 (second series), hits give low values 0.99 | S. cerevisiae deletion strains, locus YKL085W, strain MDH1, hits give low values 0.99 | S. cerevisiae deletion strains, locus YKL160W, strain elf1, hits give low values 0.982 | S. cerevisiae deletion strains, locus YKR001C, strain vps1, hits give low values 1.02 | S. cerevisiae deletion strains, locus YKR026C, strain gcn3, hits give low values 0.997 | S. cerevisiae deletion strains, locus YKR091W, strain srl3, hits give low values 0.981 | S. cerevisiae deletion strains, locus YLL001W, strain dnm1, hits give low values 0.973 | S. cerevisiae deletion strains, locus YLL026W, hits give low values 0.987 | S. cerevisiae deletion strains, locus YLL041C, strain sdh2, hits give low values 0.993 | S. cerevisiae deletion strains, locus YLR027C, strain aat2, hits give low values 1.01 | S. cerevisiae deletion strains, locus YLR039C, strain RIC1, hits give low values 0.894 | S. cerevisiae deletion strains, locus YLR058C, strain SHM2, hits give low values 1.02 | S. cerevisiae deletion strains, locus YLR102C, strain apc9, hits give low values 1.02 | S. cerevisiae deletion strains, locus YLR221C, strain rsa3, hits give low values 1.03 | S. cerevisiae deletion strains, locus YLR258W, strain gsy2, hits give low values 1 | S. cerevisiae deletion strains, locus YLR262C, strain YPT6 (second series), hits give low values 0.916 | S. cerevisiae deletion strains, locus YLR262C, strain YPT6, hits give low values 0.858 | S. cerevisiae deletion strains, locus YLR268W, strain sec22, hits give low values 1 | S. cerevisiae deletion strains, locus YLR320W, strain mms22, hits give low values 1.03 | S. cerevisiae deletion strains, locus YLR330W, strain CHS5, hits give low values 1.03 | S. cerevisiae deletion strains, locus YLR342W, strain FKS1 (second series), hits give low values 0.993 | S. cerevisiae deletion strains, locus YLR342W, strain FKS1, hits give low values 0.995 | S. cerevisiae deletion strains, locus YLR357W, strain rsc2, hits give low values 1.02 | S. cerevisiae deletion strains, locus YLR370C, strain arc18, hits give low values 0.998 | S. cerevisiae deletion strains, locus YLR371W, strain rom2, hits give low values 1.02 | S. cerevisiae deletion strains, locus YLR384C, strain iki3, hits give low values 0.997 | S. cerevisiae deletion strains, locus YLR418C, strain cdc73, hits give low values 1.06 | S. cerevisiae deletion strains, locus YML016C, strain PPZ1, hits give low values 1.01 | S. cerevisiae deletion strains, locus YML032C, strain rad52, hits give low values 1.01 | S. cerevisiae deletion strains, locus YML120C, strain ndi1, hits give low values 0.99 | S. cerevisiae deletion strains, locus YML124C, strain tub3, hits give low values 1.01 | S. cerevisiae deletion strains, locus YMR058W, strain fet3, hits give low values 0.99 | S. cerevisiae deletion strains, locus YMR078C, strain ctf18, hits give low values 1.01 | S. cerevisiae deletion strains, locus YMR125W, strain sto1, hits give low values 0.973 | S. cerevisiae deletion strains, locus YMR129W, hits give low values 0.997 | S. cerevisiae deletion strains, locus YMR205C, strain PFK2, hits give low values 0.985 | S. cerevisiae deletion strains, locus YMR223W, strain ubp8, hits give low values 1 | S. cerevisiae deletion strains, locus YMR231W, strain pep5, hits give low values 0.976 | S. cerevisiae deletion strains, locus YMR263W, strain SAP30, hits give low values 1.01 | S. cerevisiae deletion strains, locus YMR307W, strain GAS1, hits give low values 0.977 | S. cerevisiae deletion strains, locus YNL067W, strain RPL9B, hits give low values 1.01 | S. cerevisiae deletion strains, locus YNL071W, strain lat1, hits give low values 0.996 | S. cerevisiae deletion strains, locus YNL128W, strain TEP1, hits give low values 1.03 | S. cerevisiae deletion strains, locus YNL153C, strain GIM3, hits give low values 1.04 | S. cerevisiae deletion strains, locus YNL209W, strain ssb2, hits give low values 0.991 | S. cerevisiae deletion strains, locus YNL233W, strain BNI4, hits give low values 1.02 | S. cerevisiae deletion strains, locus YNL248C, strain rpa49, hits give low values 0.988 | S. cerevisiae deletion strains, locus YNL250W, strain rad50, hits give low values 1.04 | S. cerevisiae deletion strains, locus YNL271C, strain bni1, hits give low values 1.02 | S. cerevisiae deletion strains, locus YNL298W, strain CLA4, hits give low values 1.01 | S. cerevisiae deletion strains, locus YNL307C, strain MCK1, hits give low values 1.03 | S. cerevisiae deletion strains, locus YNL322C, strain KRE1 (second series), hits give low values 1.01 | S. cerevisiae deletion strains, locus YNL322C, strain KRE1, hits give low values 1 | S. cerevisiae deletion strains, locus YNR049C, strain mso1, hits give low values 0.994 | S. cerevisiae deletion strains, locus YNR052C, strain pop2, hits give low values 1.01 | S. cerevisiae deletion strains, locus YOL012C, strain htz1 0.807 | S. cerevisiae deletion strains, locus YOL147C, strain pex11, hits give low values 1.03 | S. cerevisiae deletion strains, locus YOR001W, strain rrp6, hits give low values 1.01 | S. cerevisiae deletion strains, locus YOR061W, strain CKA2, hits give low values 1.02 | S. cerevisiae deletion strains, locus YOR069W, strain VPS5, hits give low values 1.01 | S. cerevisiae deletion strains, locus YOR070C, strain gyp1, hits give low values 0.995 | S. cerevisiae deletion strains, locus YOR080W, strain dia2, hits give low values 1.01 | S. cerevisiae deletion strains, locus YOR083W, strain WHI5, hits give low values 0.985 | S. cerevisiae deletion strains, locus YOR106W, strain vam3, hits give low values 1 | S. cerevisiae deletion strains, locus YOR136W, strain idh2, hits give low values 1.02 | S. cerevisiae deletion strains, locus YOR144C, strain elg1, hits give low values 1.02 | S. cerevisiae deletion strains, locus YOR184W, strain ser1, hits give low values 1.02 | S. cerevisiae deletion strains, locus YOR265W, strain rbl2, hits give low values 0.996 | S. cerevisiae deletion strains, locus YOR270C, strain vph1, hits give low values 0.937 | S. cerevisiae deletion strains, locus YOR290C, strain snf2, hits give low values 0.961 | S. cerevisiae deletion strains, locus YOR316C, strain cot1, hits give low values 1.01 | S. cerevisiae deletion strains, locus YPL051W, strain arl3, hits give low values 1.01 | S. cerevisiae deletion strains, locus YPL078C, strain atp4, hits give low values 0.96 | S. cerevisiae deletion strains, locus YPL106C, strain sse1, hits give low values 0.991 | S. cerevisiae deletion strains, locus YPL240C, strain hsp82, hits give low values 1 | S. cerevisiae deletion strains, locus YPL241C, strain CIN2, hits give low values 1 | S. cerevisiae deletion strains, locus YPR119W, strain clb2, hits give low values 1.01 | S. cerevisiae deletion strains, locus YPR141C, strain kar3, hits give low values 1.01 | S. cerevisiae deletion strains, locus YPR163C, strain tif3, hits give low values 1 | S. cerevisiae deletion strains, locus YPR167C, strain met16, hits give low values 1.01 | S. cerevisiae deletion strains, strain wtn01, hits give low values 1.02 | S. cerevisiae strains, strain wild type, hits give low values 1.01
